In the experiment the test system is Sam68 (KHDRBS1). Kind of experiment: Sam68 small-molecule binders, primary screen, biochemical, small-molecule microarray, 635 nm fluorescence (AID 1125).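 Note: score merges 667 nm channel intensity with signal to noise over triplicate slides.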 Particulars: small-molecule microarray binding, higher = more signal.
In turn, `COC(=O)[C@@H]1N=C(c2ccc(OCCCO)cc2)O[C@@H]1C` had a composite z-score of 0.973.

In turn, `C=C[C@H]1C(C(=O)OCC)=CC[C@@H](c2ccccc2)N1S(=O)(=O)c1ccc(C)cc1` gave a composite z-score of 1.1.

`CC(c1ccccc1)C(O)C1C=CC2C(=O)N(C)C(=O)C2N1Nc1ccccc1` (stereo not given) had a composite z-score of 1.31.

The compound `NC(=O)NCC#Cc1ccc2c(c1)[C@]1(C(=O)N2)[C@H](c2ccccc2OCCO)N2[C@H](c3ccccc3)[C@H](c3ccccc3)OC(=O)[C@H]2[C@@H]1C(=O)NC[C@H](O)c1ccccc1` gave a composite z-score of 0.026.

Regarding `CCCCC[C@H]1OC[C@@]23C=C(Br)[C@@H](CC12)[C@@]1(CO1)C3=O` (stereo not given in full), the composite z-score is 0.491.

The compound `CCC#CCN(Cc1ccccc1Br)[C@H](/C=C/C1CC1)[C@@H](O)Cc1ccccc1` yielded a composite z-score of -0.549.

Compound `COC(=O)C(CC#Cc1ccc2c(c1)[C@]1(C(=O)N2)[C@H](c2ccc(O)cc2)N2[C@H](c3ccccc3)[C@H](c3ccccc3)OC(=O)[C@H]2[C@@H]1C(=O)NC[C@H](O)c1ccccc1)C(=O)OC` showed a composite z-score of 1.24.

In the case of `CCCCC(O)C1C=CC2C(=O)N(C)C(=O)C2N1N(c1ccccc1)c1ccccc1` (stereo not given), the composite z-score stood at 1.32.

Consider `O=C1[C@H]2C=C(I)[C@H](C[C@@H]2OCCOCCO)[C@@]12CO2`, for which the composite z-score was 0.807.

As to `C=CC[C@]1(C(=O)N2CCCCC2)N=C(c2ccc(OCCCO)cc2)O[C@H]1c1ccccc1CN=[N+]=[N-]`, the composite z-score was found to be 1.3.

Regarding `COC(=O)[C@@]1(Cc2ccc(OC)cc2)[C@H]2c3cc(C(=O)N4CCCC4)n(CCO)c3C[C@H]2CN1C(=O)c1ccccc1`, the composite z-score is 0.827.

Turning to `C=CC[C@]1(C(=O)N2CCOCC2)COC(c2ccc(OCCCO)cc2)=N1`, the composite z-score was found to be 1.28.

Turning to `CN(C)C(=O)[C@]1(CCC(=O)OC(C)(C)C)N=C(c2ccc(OCCCO)cc2)O[C@@H]1c1ccccc1CN=[N+]=[N-]`, the composite z-score worked out at 1.34.

The compound `CO[C@H]1O[C@H](CO)[C@@H](OC(=O)Nc2ccc3c(c2)OCO3)[C@H](OC(=O)Nc2ccc3c(c2)OCO3)[C@@H]1OC(=O)Nc1ccc2c(c1)OCO2` returned a composite z-score of 1.31.

`C=C[C@@H](OC)[C@H](OC(=O)Nc1ccc(OC)cc1)c1ccc(O)c(F)c1` showed a composite z-score of 0.21.

With `COC(=O)c1c(CC[C@@H](CO)NC(=O)N[C@@H](C)Cn2cc(-c3ccccn3)nn2)oc(C(C)=O)c1C(=O)OC`, the composite z-score was 0.871.

With `CCCC[C@@H](O)C1=C(COC)C[C@H]2C(=O)N(Cc3ccccc3)C(=O)[C@H]2[C@H]1CO`, the composite z-score stood at 0.651.

`CCCN1C(=O)[C@]2(Cc3ccccc31)N=C(c1ccc(OCCCO)cc1)O[C@@H]2c1ccccc1`: the composite z-score turned out to be 1.24.

As for `CCOC(=O)C[C@H]1[C@H](OC(=O)c2ccc(C(=O)c3ccccc3)cc2)[C@@H](NC(=O)C2CCCCC2)c2cc(OCCCO)ccc2N1C(=O)c1ccc2ccccc2n1`, the composite z-score worked out at 1.31.

For the compound `COc1cccc(C)c1NC(=O)O[C@H]1[C@H](OC(=O)Nc2ccc3c(c2)OCO3)[C@@H](OC(=O)Nc2ccc3c(c2)OCO3)[C@@H](OC)O[C@@H]1CO`, the composite z-score was 1.29.

`CC(C)(C)OC(=O)COc1cccc(C(=O)CCN2CCOCC2)c1`: the composite z-score is 0.656.

For the compound `CC(C)NC(=O)[C@@]1(C)c2ccccc2C(=O)N(Cc2ccc(OC(F)(F)F)cc2)[C@H]1c1ccc(CO)cc1`, the composite z-score was determined as 0.844.

On to `COc1cc2c(cc1O)C(c1cccs1)N(Cc1cc3c(cc1Br)OCO3)CC2` (stereo not given), for which the composite z-score amounted to 1.04.

The compound `CCCCNC(=O)c1ccc(C#CC(C)(C)C)c(OC(C)=O)c1` came in with a composite z-score of 1.02.

The compound `CCCC1(C(=O)OC)C=C2C(=C(C)C(=O)C2C)CN1` (stereo not given) displayed a composite z-score of -0.406.

Compound `O=C(C1N=C(c2ccc(OCCCO)cc2)N(c2ccccc2)O1)N1CCCCC1` (stereo not given) showed a composite z-score of 1.29.

For `CCCCN1CC=CC23O[C@@H]4/C=C\CCC(C)OC(=O)C4[C@H]2C(=O)N(CCCO)[C@@H]3C1=O` (stereo not given in full), the composite z-score is -0.62.

The compound `Cc1ccc(S[C@]2(C(=O)NCC(F)(F)F)CC(=O)N(Cc3cc(C(F)(F)F)cc(C(F)(F)F)c3)[C@@H]2c2ccc(CO)cc2)cc1` came in with a composite z-score of -0.36.

The compound `COC(=O)[C@@]1(Cc2ccc(F)cc2)[C@H]2c3cc(C(=O)N(C)C)n(CCc4ccc(OC)c(Br)c4)c3C[C@H]2CN1C(=O)c1ccccc1` displayed a composite z-score of -0.111.

In turn, `O=C(NCCN1CCOCC1)[C@@H]1c2ccccc2C(=O)N(Cc2ccccc2Cl)[C@H]1c1ccc(CO)cc1` displayed a composite z-score of -0.721.

Consider `CCCCCN1CC=CC23O[C@@H]4/C=C\CCCOC(=O)C4[C@H]2C(=O)N(C(C)CO)[C@@H]3C1=O` (stereo not given in full), for which the composite z-score is 0.0008.

For `COc1ccc(CCNC(=O)[C@@H]2c3ccccc3C(=O)N(C3CCCCC3)[C@H]2c2ccc(CO)cc2)cc1`, the composite z-score is 0.508.

`C=CCNC(=O)[C@H]1[C@@H]2C(=O)O[C@@H](c3ccccc3)[C@@H](c3ccccc3)N2[C@@H](c2ccccc2OCCO)[C@]12C(=O)N(C(=O)OCCOC)c1ccc(C#CC3(O)CCCCCC3)cc12` gave a composite z-score of 1.29.

For `C#Cc1cc2ccccc2oc1=O`, the composite z-score was 0.343.

The compound `CCCC=C(CCC)[C@@H](NS(=O)(=O)CC12CCC(CC1=O)C2(C)C)c1ccc(C(=O)OC)cc1` (stereo not given in full) registered a composite z-score of 0.96.

(Values after PubChem BioAssay.)
